# Assays:
# Assay in all cases: DAPPL (digital affinity profiling via proximity ligation, sequencing); 10 mM Tris-HCl pH 7.5, 50 mM NaCl, 1 mM DTT, 4% glycerol, room temperature, 30 min; GST-TFs on glutathione beads, 16-mer random dsDNA library, 0.1% formaldehyde crosslink after washing; high values mean tight binding
# Settings in all cases: protein: recombinant; tags: N-terminal GST; dsDNA, one strand shown
# ERF = target: T1, ERF (Homo sapiens, UniProt P50548 1-548)
# T1 sequence: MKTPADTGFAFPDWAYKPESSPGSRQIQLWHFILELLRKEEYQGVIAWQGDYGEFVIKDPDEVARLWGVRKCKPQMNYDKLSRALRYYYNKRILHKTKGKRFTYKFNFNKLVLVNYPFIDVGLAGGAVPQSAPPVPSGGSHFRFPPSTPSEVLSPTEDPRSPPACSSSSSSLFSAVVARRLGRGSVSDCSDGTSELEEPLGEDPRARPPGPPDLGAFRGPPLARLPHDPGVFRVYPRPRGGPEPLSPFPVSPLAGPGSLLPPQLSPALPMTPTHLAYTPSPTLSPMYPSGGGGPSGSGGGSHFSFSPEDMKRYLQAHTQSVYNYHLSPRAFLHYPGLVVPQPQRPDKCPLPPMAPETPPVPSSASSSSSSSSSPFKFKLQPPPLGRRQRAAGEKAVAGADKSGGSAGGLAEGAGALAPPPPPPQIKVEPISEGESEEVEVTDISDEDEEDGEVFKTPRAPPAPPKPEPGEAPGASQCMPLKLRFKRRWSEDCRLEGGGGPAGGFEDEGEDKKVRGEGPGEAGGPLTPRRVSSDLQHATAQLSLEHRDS
# Summary of the method: (§1)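 A tag-only sample was pooled with DNA-barcoded human transcription factors that had been expressed in yeast as GST fusions and captured on glutathione beads. The pools were incubated for 30 min at room temperature with 200 nmole of a random double-stranded 16-mer DNA library in Tris/NaCl/DTT/glycerol buffer, then washed, crosslinked with 0.1% formaldehyde, proximity-ligated (BsaI/T4 ligase, 1 h, 37 °C), PCR-amplified and sequenced on an Illumina NextSeq500. Binding signal is each hexamer's read frequency for a factor divided by its frequency for the tag-only sample.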
# ETV3L = target: T2, ETV3L (Homo sapiens, UniProt Q6ZN32 1-361)
# T2 sequence: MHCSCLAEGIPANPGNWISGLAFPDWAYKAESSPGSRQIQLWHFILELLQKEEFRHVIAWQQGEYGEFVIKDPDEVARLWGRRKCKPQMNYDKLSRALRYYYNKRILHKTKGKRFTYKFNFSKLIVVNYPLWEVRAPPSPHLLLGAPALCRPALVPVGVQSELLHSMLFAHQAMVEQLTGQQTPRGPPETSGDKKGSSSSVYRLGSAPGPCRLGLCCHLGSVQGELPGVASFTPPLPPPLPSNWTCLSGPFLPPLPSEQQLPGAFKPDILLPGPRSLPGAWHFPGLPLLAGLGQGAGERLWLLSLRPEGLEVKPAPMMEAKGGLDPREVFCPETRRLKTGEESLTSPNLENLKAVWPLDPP
# Summary of the method: as §1
# ETS2 = target: T3, ETS2 (Homo sapiens, UniProt P15036 1-469)
# T3 sequence: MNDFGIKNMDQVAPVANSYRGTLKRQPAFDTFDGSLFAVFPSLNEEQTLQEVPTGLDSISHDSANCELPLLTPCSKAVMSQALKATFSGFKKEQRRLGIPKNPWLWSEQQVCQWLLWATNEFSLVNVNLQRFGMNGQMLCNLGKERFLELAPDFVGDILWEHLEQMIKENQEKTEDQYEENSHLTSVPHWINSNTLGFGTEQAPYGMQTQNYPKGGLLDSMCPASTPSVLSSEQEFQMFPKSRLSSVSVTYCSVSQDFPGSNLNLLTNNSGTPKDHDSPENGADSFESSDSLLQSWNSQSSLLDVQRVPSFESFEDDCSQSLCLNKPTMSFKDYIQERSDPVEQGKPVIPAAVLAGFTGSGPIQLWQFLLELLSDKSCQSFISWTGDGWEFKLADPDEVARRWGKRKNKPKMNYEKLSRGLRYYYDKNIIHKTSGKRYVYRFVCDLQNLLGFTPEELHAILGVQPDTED
# Summary of the method: as §1
# SPDEF = target: T4, SPDEF (Homo sapiens, UniProt O95238 1-335)
# T4 sequence: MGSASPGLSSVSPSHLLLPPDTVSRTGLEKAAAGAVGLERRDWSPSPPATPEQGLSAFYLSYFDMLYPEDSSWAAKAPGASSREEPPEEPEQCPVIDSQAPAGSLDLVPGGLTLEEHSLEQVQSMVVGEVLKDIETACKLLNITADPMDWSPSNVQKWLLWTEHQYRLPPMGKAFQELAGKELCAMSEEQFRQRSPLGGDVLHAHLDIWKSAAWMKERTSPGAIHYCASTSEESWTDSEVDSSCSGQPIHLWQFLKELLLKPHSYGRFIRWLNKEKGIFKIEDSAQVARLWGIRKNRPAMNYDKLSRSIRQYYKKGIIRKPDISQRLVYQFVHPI
# Summary of the method: as §1
# ETV7 = target: T5, ETV7 (Homo sapiens, UniProt Q9Y603 1-341)
# T5 sequence: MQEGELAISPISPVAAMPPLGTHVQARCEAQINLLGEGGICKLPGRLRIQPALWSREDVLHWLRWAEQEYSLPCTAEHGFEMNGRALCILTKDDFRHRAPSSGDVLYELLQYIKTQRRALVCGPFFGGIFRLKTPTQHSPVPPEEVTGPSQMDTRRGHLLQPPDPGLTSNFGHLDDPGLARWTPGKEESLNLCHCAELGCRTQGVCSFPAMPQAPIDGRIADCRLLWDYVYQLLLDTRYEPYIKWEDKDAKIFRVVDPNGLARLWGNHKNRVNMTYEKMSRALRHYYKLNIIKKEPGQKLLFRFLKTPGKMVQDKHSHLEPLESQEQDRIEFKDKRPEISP
# Summary of the method: as §1
# ELF5 = target: T6, ELF5 (Homo sapiens, UniProt Q9UKW6-2 1-255)
# T6 sequence: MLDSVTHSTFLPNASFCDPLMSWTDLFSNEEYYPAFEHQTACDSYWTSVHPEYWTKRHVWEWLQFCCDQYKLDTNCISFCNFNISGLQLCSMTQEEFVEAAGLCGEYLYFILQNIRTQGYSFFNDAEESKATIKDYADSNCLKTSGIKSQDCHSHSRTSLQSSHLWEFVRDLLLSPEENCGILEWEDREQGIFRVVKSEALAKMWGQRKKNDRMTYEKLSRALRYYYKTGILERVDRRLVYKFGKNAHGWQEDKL
# Summary of the method: as §1
# ETV3 = target: T7, ETV3 (Homo sapiens, UniProt P41162-2 1-143)
# T7 sequence: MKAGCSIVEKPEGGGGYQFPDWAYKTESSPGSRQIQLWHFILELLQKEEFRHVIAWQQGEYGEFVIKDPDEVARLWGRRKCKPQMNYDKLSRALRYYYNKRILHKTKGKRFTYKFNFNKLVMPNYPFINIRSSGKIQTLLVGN
# Summary of the method: as §1
# ETV6 = ETV6 (Homo sapiens, UniProt P41212 1-452)
# Sequence of ETV6 (P41212 whole entry): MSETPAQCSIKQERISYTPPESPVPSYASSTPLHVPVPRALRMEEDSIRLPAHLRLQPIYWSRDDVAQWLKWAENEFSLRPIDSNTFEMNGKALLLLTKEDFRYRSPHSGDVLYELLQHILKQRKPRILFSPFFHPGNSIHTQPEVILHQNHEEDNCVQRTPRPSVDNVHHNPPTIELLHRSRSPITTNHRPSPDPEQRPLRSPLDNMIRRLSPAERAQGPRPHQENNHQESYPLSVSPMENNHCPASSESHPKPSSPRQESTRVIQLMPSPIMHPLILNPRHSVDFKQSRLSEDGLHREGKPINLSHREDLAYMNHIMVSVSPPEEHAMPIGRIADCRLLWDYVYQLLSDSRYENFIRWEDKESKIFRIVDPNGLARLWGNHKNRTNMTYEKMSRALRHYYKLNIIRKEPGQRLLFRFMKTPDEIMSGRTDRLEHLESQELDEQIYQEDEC
# Summary of the method: as §1
Sequence,binding signal (ERF),binding signal (ETV3L),binding signal (ETS2),binding signal (SPDEF),binding signal (ETV7),binding signal (ELF5),binding signal (ETV3),binding signal (ETV6)
TTGTGC,"1.31 fold enrichment (6-mer frequency, TF over GST control)","1.12 fold enrichment (6-mer frequency, TF over GST control)","1.17 fold enrichment (6-mer frequency, TF over GST control)","1.15 fold enrichment (6-mer frequency, TF over GST control)","1.08 fold enrichment (6-mer frequency, TF over GST control)","1.23 fold enrichment (6-mer frequency, TF over GST control)","1.15 fold enrichment (6-mer frequency, TF over GST control)","1.23 fold enrichment (6-mer frequency, TF over GST control)"
CCAAAA,"1.16 fold enrichment (6-mer frequency, TF over GST control)","1.1 fold enrichment (6-mer frequency, TF over GST control)","1.11 fold enrichment (6-mer frequency, TF over GST control)","1.11 fold enrichment (6-mer frequency, TF over GST control)","1.11 fold enrichment (6-mer frequency, TF over GST control)","1.11 fold enrichment (6-mer frequency, TF over GST control)","1.15 fold enrichment (6-mer frequency, TF over GST control)","1.2 fold enrichment (6-mer frequency, TF over GST control)"
CTTAAC,"1.3 fold enrichment (6-mer frequency, TF over GST control)","1.22 fold enrichment (6-mer frequency, TF over GST control)","1.3 fold enrichment (6-mer frequency, TF over GST control)","1.36 fold enrichment (6-mer frequency, TF over GST control)","1.29 fold enrichment (6-mer frequency, TF over GST control)","1.31 fold enrichment (6-mer frequency, TF over GST control)","1.3 fold enrichment (6-mer frequency, TF over GST control)","1.29 fold enrichment (6-mer frequency, TF over GST control)"
CCTGAT,"1.5 fold enrichment (6-mer frequency, TF over GST control)","1.36 fold enrichment (6-mer frequency, TF over GST control)","1.46 fold enrichment (6-mer frequency, TF over GST control)","1.59 fold enrichment (6-mer frequency, TF over GST control)","1.29 fold enrichment (6-mer frequency, TF over GST control)","1.64 fold enrichment (6-mer frequency, TF over GST control)","1.43 fold enrichment (6-mer frequency, TF over GST control)","1.41 fold enrichment (6-mer frequency, TF over GST control)"
TCCTTC,"1.95 fold enrichment (6-mer frequency, TF over GST control)","1.9 fold enrichment (6-mer frequency, TF over GST control)","2.09 fold enrichment (6-mer frequency, TF over GST control)","2.21 fold enrichment (6-mer frequency, TF over GST control)","1.92 fold enrichment (6-mer frequency, TF over GST control)","3.06 fold enrichment (6-mer frequency, TF over GST control)","2.21 fold enrichment (6-mer frequency, TF over GST control)","2.31 fold enrichment (6-mer frequency, TF over GST control)"
TAACGC,"1.06 fold enrichment (6-mer frequency, TF over GST control)","1.18 fold enrichment (6-mer frequency, TF over GST control)","1.15 fold enrichment (6-mer frequency, TF over GST control)","1.15 fold enrichment (6-mer frequency, TF over GST control)","1.01 fold enrichment (6-mer frequency, TF over GST control)","1.13 fold enrichment (6-mer frequency, TF over GST control)","1.2 fold enrichment (6-mer frequency, TF over GST control)","1.17 fold enrichment (6-mer frequency, TF over GST control)"
ATCCCC,"1.43 fold enrichment (6-mer frequency, TF over GST control)","1.41 fold enrichment (6-mer frequency, TF over GST control)","1.29 fold enrichment (6-mer frequency, TF over GST control)","1.41 fold enrichment (6-mer frequency, TF over GST control)","1.3 fold enrichment (6-mer frequency, TF over GST control)","1.46 fold enrichment (6-mer frequency, TF over GST control)","1.35 fold enrichment (6-mer frequency, TF over GST control)","1.29 fold enrichment (6-mer frequency, TF over GST control)"
TATCGT,"1.28 fold enrichment (6-mer frequency, TF over GST control)","1.08 fold enrichment (6-mer frequency, TF over GST control)","1.11 fold enrichment (6-mer frequency, TF over GST control)","1.07 fold enrichment (6-mer frequency, TF over GST control)","1.08 fold enrichment (6-mer frequency, TF over GST control)","1.08 fold enrichment (6-mer frequency, TF over GST control)","1.15 fold enrichment (6-mer frequency, TF over GST control)","1.12 fold enrichment (6-mer frequency, TF over GST control)"
CTCCGA,"1.41 fold enrichment (6-mer frequency, TF over GST control)","1.38 fold enrichment (6-mer frequency, TF over GST control)","1.35 fold enrichment (6-mer frequency, TF over GST control)","1.36 fold enrichment (6-mer frequency, TF over GST control)","1.24 fold enrichment (6-mer frequency, TF over GST control)","1.23 fold enrichment (6-mer frequency, TF over GST control)","1.3 fold enrichment (6-mer frequency, TF over GST control)","1.33 fold enrichment (6-mer frequency, TF over GST control)"

# — article PMC7862700, “An all-to-all approach to the identification of sequence-specific readers for epigenetic DNA modifications on cytosine”
